The list is not random: actives were taken first. Their share in the collection is about 2.8%.
Shn3 3UTR inh: inhibitors of Schnurri-3 3'UTR reporter in osteoblasts; AID 588674; actives 0.52% (n = 360,000); Clone20 osteoblast Shn3 3'UTR firefly luciferase, 24 h; inhibition, % at 12.5 µM;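 active = mean inhibition of at least 75% with every replicate also reaching 75%; inconclusive = mean inhibition at least 75% but some replicate below; inactive = mean inhibition below 75%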
PAX8 reporter: PAX8 transcriptional activity inhibition. AID 652154. RMG-I TPO-luciferase reporter, SteadyGlo, 24 h. actives 1.2% (n = 360,000). inhibition, % at 12.6 µM;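 active = mean replicate inhibition at least 60% with every replicate also reaching 60%; inconclusive = only one of the two criteria is met; inactive = mean below 60% and not all replicates reaching 60%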;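 also: luciferase light reporting Pax8 driven TPO promoter activity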
TRPM1 prom inh: inhibitors of MITF-driven TRPM1 promoter in melanoma cells; SK-MEL-5 TRPM1 promoter luciferase, 24 h; inhibition, % at 12.5 µM; actives 0.83% (n = 330,000); AID 488899;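 active = mean inhibition across replicates of 60% or more, whatever share of single replicates reaches that level; inconclusive = some that reach 60%, reason not given; inactive = mean inhibition across replicates below 60%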
HIF-2a block: HIF-2a inhibition. 786-0 RCC cells HIF-2a reporter, luciferase luminescence, overnight. inhibition, % at 18.8 µM. actives 0.72% (n = 360,000);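 active = inhibition of the luminescence signal of 40% or more relative to plate controls, in a single-dose primary screen at 18.75 µM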
LMP1 NFkB inh: Epstein-Barr LMP1 NF-kappaB reporter inhibition; LMP1-induced NF-kappaB luciferase reporter cells, luminescence; actives 0.69% (n = 350,000); inhibition, % at 12.5 µM; in the data active = inhibition above about 41%; inconclusive = no clear call, values can overlap the other calls
Peg3 prom inh: inhibitors of Peg3 promoter | HeLa PEG-Prom luciferase reporter, luminescence, overnight | inhibition, % at 20 µM | actives 1.7% (n = 360,000);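 active = inhibition of at least 50% at 20 µM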
Mdm2-MdmX confirm: Mdm2/MdmX (human) interaction inhibition, confirmed. shares compounds with HIF-2a block. SaOS-2 split-luciferase Mdm2/MdmX complementation, luminescence. inhibition, % at 8 µM. actives 99% (n = 740);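 active = mean inhibition of the luminescence signal across two replicates at or above 26 percent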
HIF-2a inh conf: HIF-2a inhibition, single concentration confirmation | shares compounds with HIF-2a block | 786-0 RCC cells, HIF-2a luciferase reporter luminescence, overnight | inhibition, % at 18.8 µM | actives 56% (n = 1,800) | AID 651580;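 active = mean inhibition across four replicates of at least 40 percent at the single tested concentration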
HIF-1a cs: HIF-1a inhibition counter-screen for HIF-2a hits. actives 72% (n = 1,800). AID 651589. MiaPaCa-2 HIF-1a luciferase reporter, desferoxamine, overnight. inhibition, % at 18.8 µM. shares compounds with HIF-2a block;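 active = mean inhibition of the reporter signal across four replicates at the single tested dose of 50% or more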
Numbers stand for hits; . = inactive; ? = inconclusive; / = no result shown; ! = a repeat was not active.

SMILES	Shn3 3UTR inh	PAX8 reporter	TRPM1 prom inh	HIF-2a block	LMP1 NFkB inh	Peg3 prom inh	HIF-2a inh conf	HIF-1a cs	others
COc1ccc(Br)cc1[C@H]1[C@H]2C=CC[C@@H](C)[C@@H]2C(=O)N1Cc1ccccc1	.	.	.	44	.	.	.	.
C[C@H]1CCCCO[C@H](CN(C)C(=O)CCCN(C)C)[C@@H](C)CN([C@@H](C)CO)C(=O)c2cc(NC(=O)Cc3ccccc3)ccc2O1	/	.	/	/	/	/	/	/
COc1ccc2sc(N(CCCN(C)C)C(=O)c3ccc(C(=O)c4ccccc4)cc3)nc2c1	.	.	.	.	.	.	/	/
CCS(=O)(=O)N[C@H]1C=C[C@@H](CC(=O)Nc2ccc(-c3ccccc3)cc2)O[C@@H]1CO	/	.	/	/	/	/	/	/
Cc1cc(C)c2cc3c(N)c(C(=O)Nc4c(C)[nH]c(=O)[nH]c4=O)sc3nc2c1	.	.	.	69	.	.	.	66
C[C@H](CO)N1C[C@H](C)[C@H](CN(C)C(=O)Nc2ccc(F)cc2)Oc2ccc(NC(=O)C3CC3)cc2CC1=O	/	.	/	/	/	/	/	/
C[C@@H]1CCCCO[C@@H](CN(C)S(=O)(=O)c2ccc(Cl)cc2)[C@H](C)CN([C@H](C)CO)C(=O)c2cc(NS(=O)(=O)c3ccccc3)ccc2O1	/	.	/	/	/	/	/	/
O=C(CCN1CCCCC1)NCC[C@@H]1CC[C@H](NC(=O)C2CCCC2)[C@@H](CO)O1	/	.	/	/	/	/	/	/
O=C(CN1C(=O)c2ccccc2S1(=O)=O)Nc1ncccn1	.	.	.	.	.	.	/	/
Clc1ccc2nnnc(-c3ccccc3)c2c1	.	.	.	83	.	.	71	103
O=C(CCl)Nc1cc2[nH]c(=O)[nH]c2cc1Br	.	91	.	.	.	88	/	/	Mdm2-MdmX confirm=103
Cn1nnnc1Sc1ncnc2scc(-c3ccccc3C(F)(F)F)c12	.	.	.	51	.	.	46	59
COc1cccc(-c2csc3ncnc(Sc4nnnn4C)c23)c1	.	99	71	47	75	88	43	98
Cn1nnnc1Sc1ncnc2scc(-c3ccc(C(F)(F)F)cc3)c12	.	77	82	94	.	97	98	102	Mdm2-MdmX confirm=100
COC(=O)COc1ccc(-c2nccc(-c3ccccn3)n2)cc1	.	.	.	71	.	.	91	64
CS(=O)(=O)c1ccc(Cl)c(NC(=O)c2cccc(-n3cnnn3)c2)c1	.	.	.	51	.	.	.	.
CCCC(=O)OCCNc1cc(Sc2nc3ccccc3[nH]2)c2nonc2c1[N+](=O)[O-]	93	86	.	94	.	109	69	74	Mdm2-MdmX confirm=103
N/C(=N\OC(=O)c1cccc([N+](=O)[O-])c1)c1ccccn1	.	.	.	.	.	.	/	/
C=C1C(=O)[C@@]23[C@H](O)C[C@@H]4C(C)(C)CC[C@H](O)[C@]4(C)[C@@H]2C[C@H](O)[C@@H]1[C@H]3O	97	97	.	41	.	.	.	91
Cn1nnnc1Sc1ncnc2scc(-c3cccc(C(F)(F)F)c3)c12	.	101	75	84	.	95	91	99	Mdm2-MdmX confirm=103
O=C(Nc1cccc(Cl)c1)N[C@H]1CC[C@@H](CCNC(=O)C2CCC2)O[C@H]1CO	/	.	/	/	/	/	/	/
Cc1cc(C)n(-c2ncc(C#N)cn2)n1	.	.	.	49	.	.	.	.
CCOc1ccc(OCC(O)CNC2CCN(Cc3ccccc3)CC2)cc1 (stereo not given)	.	.	.	.	.	.	/	/
CC(C)(C)c1ccc(C(=O)O/N=C(\N)c2ccccc2)cc1	.	.	69	72	57	104	87	87
COC(=O)c1ccccc1NC1=C/C(=N\S(=O)(=O)c2cccs2)c2ccccc2C1=O	94!	.	78	.	86!	86	/	/	Mdm2-MdmX confirm=96
